We go through seven compounds from PubChem BioAssay (Tox21).

Experiment [1] is described as follows: qHTS assay for small molecules that induce genotoxicity in human embryonic kidney cells expressing luciferase-tagged ATAD5 (AID 651632). Further: nearly all actives have a fitted effect of over 15% in size. Put shortly: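 Concentration-response screen for ATAD5 upregulation in HEK293T luciferase reporter cells; 16 hr treatment at 37C, then luminescence after 30 min with Amplite at room temperature.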
The nature of experiment [2]: qHTS assay for small molecule agonists of the p53 signaling pathway - cell viability (AID 651633; calls by dose curve; further: nearly all actives have a fitted effect of over 30% in size; further: potency means the concentration at half of the fitted maximal effect). In short, it runs like this:
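p53RE-bla cells, seeded at 4,000 per well and rested 5 h at 37 C/5% CO2, received compounds in DMSO for 16 h at 37 C. CellTiter-Glo was then added, and luminescence was read after 30 min at room temperature to gauge cytotoxicity.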
In general terms: Quantitative high-throughput screening tests each substance at several concentrations.

Experiment [3] in a line: qHTS assay for small molecules that induce genotoxicity in human embryonic kidney cells expressing luciferase-tagged ATAD5 - cell viability (AID 651634; calls by dose curve; further: nearly all actives have a fitted effect of over 25% in size; further: potency means the concentration at half of the fitted maximal effect). In short, it runs like this: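 15.5 hr compound or vehicle exposure of HEK293T cells expressing luciferase-tagged ATAD5 at 37C; live-cell protease activity is read by fluorescence after 30 min of CellTiter-Fluor.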
The nature of experiment [4]: qHTS assay for small molecule disruptors of the mitochondrial membrane potential - cell viability (AID 720634; calls by dose curve; further: nearly all actives have a fitted effect of over 20% in size; further: potency means the concentration at half of the fitted maximal effect). In short, it runs like this: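 In this qHTS format, HepG2 cells plated overnight were pinned with compound, incubated 1 hr, and assayed for ATP luminescence with CellTiter-Glo after m-MPI dye addition.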
A short description of experiment [5]: qHTS assay to test for compound auto fluorescence at 590 nm (red) in HepG2 cells (AID 720674). In short, it runs like this: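 Intrinsic compound fluorescence in the red window (Ex/Em 540/590 nm) is measured in attached HepG2 cells exposed for 1 hr, DMSO vehicle as baseline, benchmarked to Rose Bengal sodium.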
A short description of experiment [6]: qHTS assay to test for compound auto fluorescence at 535 nm (green) in HepG2 cells (AID 720675).
Experiment [7] can be described thus: qHTS assay to test for compound auto fluorescence at 460 nm (blue) in HEK293 cells (AID 720678). Put shortly:
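Blue-channel (Ex/Em 405/460 nm) intensity measured in HEK293 cultures after overnight compound exposure at 37C; signal expressed relative to triamterene. Cells plated 2,000 per well in 10% dialyzed FBS medium and allowed 4-5 hr to attach.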

The nature of experiment [8]: qHTS assay to test for compound auto fluorescence at 590 nm (red) in HEK293 cells (AID 720679). Put shortly: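 Red-channel autofluorescence (Ex/Em 540/590 nm; Rose Bengal sodium reference) was measured after overnight 37C, 5% CO2 exposure of attached HEK293 cells, 2,000 per well in medium with 10% dialyzed FBS.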
Experiment [9] in a line: qHTS assay to test for compound auto fluorescence at 535 nm (green) in HEK293 cells (AID 720680).
A short description of experiment [10]: qHTS assay to test for compound auto fluorescence at 460 nm (blue) in HEK293 cell free culture (AID 720681). Put shortly:
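Test compounds were pinned into cell-free culture medium (DMEM with 10% FBS) and fluorescence was read directly at Ex/Em 405/460 nm. Signals were expressed as fluorescence equivalents of triamterene, with DMSO vehicle as control.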

Experiment [11] can be described thus: qHTS assay to test for compound auto fluorescence at 535 nm (green) in HEK293 cell free culture (AID 720682). In short, it runs like this:
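Cell-free medium (DMEM, 10% FBS) receives compound or DMSO by pintool. Plate read directly at Ex 485/Em 535 nm. Signal converted to fluorescein equivalency.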

The nature of experiment [12]: qHTS assay to test for compound auto fluorescence at 590 nm (red) in HEK293 cell free culture (AID 720683). Put shortly: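 Tox21 10K library compounds were pinned into cell-free DMEM with 10% FBS and fluorescence was read at excitation 540 nm. Activity is expressed as Rose Bengal sodium equivalency.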
Experiment [13] is described as follows: qHTS assay to test for compound auto fluorescence at 590 nm (red) in HepG2 cell free culture (AID 720684). Put shortly:
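Ex 540 / Em 590 nm read of compound in cell-free MEM (10% FBS). Rose Bengal sodium reference.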

Experiment [14] in a line: qHTS assay to test for compound auto fluorescence at 535 nm (green) in HepG2 cell free culture (AID 720686).
For experiment [15], the target named is Glucocorticoid receptor (Homo sapiens) (UniProt P04150). The experiment can be described thus: qHTS assay to identify small molecule agonists of the glucocorticoid receptor (GR) signaling pathway (AID 720691; active means well fitted activation curve with a large enough effect in the signal ratio in the repeat runs, not every such curve was filed as active; the % refers to the signal ratio). The following applies: GR-bla HeLa, beta-lactamase reporter ratio, 18 h; activation: at 62.4 µM (top of the series). Put shortly: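 Measures GR pathway activation through a GRE-beta-lactamase reporter stably integrated in HeLa cells, with 18 h compound treatment at 37 C and fluorescence detection using a FRET substrate.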

The nature of experiment [16]: qHTS assay to test for compound auto fluorescence at 460 nm (blue) in HepG2 cell free culture (AID 720685). Put shortly:
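Cell-free plates of MEM plus 10% FBS received 23 nL compound or DMSO vehicle; blue-channel (405/460 nm) intensity scored against triamterene as reference fluorophore.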

Experiment [17] in a line: qHTS assay to test for compound auto fluorescence at 460 nm (blue) in HepG2 cells (AID 720687). In short, it runs like this:
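Cells (2,000/well in MEM with 10% FBS) attached overnight at 37 C, then were exposed to compound or DMSO for 1 hr at 37 C, 5% CO2. Fluorescence read at Ex/Em 405/460 nm, expressed as triamterene-equivalent signal.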

The target in experiment [18] is Glucocorticoid receptor (Homo sapiens) (UniProt P04150). The experiment can be described thus: qHTS assay to identify small molecule antagonists of the glucocorticoid receptor (GR) signaling pathway (AID 720692; active means well fitted inhibition curve with a large enough effect in the signal ratio in the repeat runs, not every such curve was filed as active; the % refers to the signal ratio). Put shortly: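 Tox21 10K library screened in concentration-response for blockade of dexamethasone (5 nM final)-induced GRE-bla reporter activity in HeLa cells; 18 h treatment, fluorescence read.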

Experiment [19] in a line: qHTS assay for small molecule disruptors of the mitochondrial membrane potential (AID 720635). Further: potency means the concentration at half of the fitted maximal effect. Put shortly: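 HepG2 cells (2,000/well) attached overnight at 37C, then took compound for 1 hr at 37C, 5% CO2. Mito-MPS dye was added for 30 min; fluorescence was read at 490/535 nm (monomers) and 540/590 nm (aggregates).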

Each structure is given as a SMILES string. Values joined by “and” are separate entries in the source; they are usually repeats but may differ in a detail not shown here. Equal entries are not always repeated. Unmarked numbers belong to inactive results. Inconclusive results are not listed. Active and inactive are the calls of the source. Unless noted, the call rests on the fitted dose curve; in most records, active means well fitted curve in the direction sought with a large enough effect in the repeat runs; inconclusive means weak or mixed curves; inactive means no such curve, though single readings can be large; an effect the other way counts as inactive or inconclusive.
On the % scale 0 is the no-effect control and ±100 the full control effect.

Glucocorticoid receptor (Homo sapiens), sequence (P04150 whole entry, looked up): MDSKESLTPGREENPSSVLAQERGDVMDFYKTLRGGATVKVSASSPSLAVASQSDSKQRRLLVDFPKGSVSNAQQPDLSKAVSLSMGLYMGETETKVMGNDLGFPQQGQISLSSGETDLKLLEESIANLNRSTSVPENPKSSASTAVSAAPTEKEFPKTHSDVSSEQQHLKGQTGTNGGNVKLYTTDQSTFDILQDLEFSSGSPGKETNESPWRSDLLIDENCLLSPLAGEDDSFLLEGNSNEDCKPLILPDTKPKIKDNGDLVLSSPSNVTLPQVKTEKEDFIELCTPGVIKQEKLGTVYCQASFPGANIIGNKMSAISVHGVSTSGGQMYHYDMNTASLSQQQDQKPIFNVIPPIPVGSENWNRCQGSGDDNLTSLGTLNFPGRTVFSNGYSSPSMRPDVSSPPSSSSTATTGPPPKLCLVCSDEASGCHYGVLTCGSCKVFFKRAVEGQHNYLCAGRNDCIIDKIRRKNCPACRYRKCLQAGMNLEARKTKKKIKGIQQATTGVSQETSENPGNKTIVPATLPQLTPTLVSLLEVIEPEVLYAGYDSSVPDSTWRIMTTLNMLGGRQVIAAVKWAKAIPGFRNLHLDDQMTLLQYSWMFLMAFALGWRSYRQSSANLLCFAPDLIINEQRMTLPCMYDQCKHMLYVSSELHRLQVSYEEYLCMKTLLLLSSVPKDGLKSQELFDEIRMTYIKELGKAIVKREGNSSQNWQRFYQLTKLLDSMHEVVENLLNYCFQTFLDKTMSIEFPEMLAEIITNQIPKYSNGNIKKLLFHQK

`O=C(O)CC(=O)O`: the Potency entry in experiment [1], in [2], in experiment [3], in [4], in [5] and in [6] was “inactive” each time. In addition, the Potency result in experiment [7], in experiment [8], in experiment [9], in [10], in experiment [11] and in experiment [12] was “inactive” throughout. The Potency result in [13], in experiment [14] and in experiment [15] was “inactive” throughout.
For the compound `CCN(CC)CCOC(=O)C1(C2CCCCC2)CCCCC1`, the Potency result in [1], in experiment [2], in [3], in [4], in experiment [5] and in experiment [6] was “inactive” each time. Besides, the Potency entry in experiment [7], in [8], in [9], in experiment [10], in experiment [11] and in experiment [12] was “inactive” each time. In addition, the Potency entry in [13], in experiment [16], in experiment [14], in experiment [17], in [15] and in [18] was “inactive” in each case.
Regarding `CCOC(=O)[C@@](C)(N)Cc1ccc(O)c(O)c1`, the Potency result in [1], in experiment [2], in [3], in [4], in experiment [19] and in [15] was “inactive” in each case. Moreover, the Potency entry in experiment [18] is “inactive”. Further, the fluorescence, relative to Rose Bengal in experiment [5] was -0.208% [at 18.6 µM]. The fluorescence, % of fluorescein control is -0.17% [at 18.6 µM] in experiment [6] and -0.0478% [at 18.6 µM] in experiment [14]. Also, the fluorescence, % of triamterene in experiment [7] was 0.197% [at 18.6 µM]. Moreover, the fluorescence, % of fluorescent control is 0.559% [at 18.6 µM] in [8], 0.186% [at 18.6 µM] in experiment [10], 0.193% [at 18.6 µM] in [16] and 0.0997% [at 18.6 µM] in experiment [17]. Moreover, in [9], the fluorescence, % of fluorescein was -0.0378% [at 18.6 µM]. Also, the activity change in experiment [11] was -0.0329% [at 18.6 µM, stronger effect = higher value].
With `CCOC(=O)N1CCC(=C2c3ccc(Cl)cc3CCc3cccnc32)CC1`, the Potency entry in experiment [1], in experiment [5], in experiment [7], in experiment [8], in experiment [9] and in experiment [10] was “inactive” throughout. Besides, the Potency result in experiment [11], in experiment [12], in [13], in experiment [14], in experiment [17] and in experiment [15] was “inactive” throughout. For the same compound, the Potency in experiment [2] was 68.6 µM (active); in experiment [3] it was 43.3 µM (active); in experiment [4], 27.3 µM (active); in experiment [19] it was 29.8 µM (active) and 54.5 µM (active).
On to `O=C(O)Cc1ccc(OCCNC[C@H](O)c2ccccc2)cc1`, for which the Potency entry in experiment [1], in [2], in experiment [3], in [4], in experiment [19] and in experiment [5] was “inactive” throughout. The Potency entry in experiment [7], in experiment [8], in experiment [9], in experiment [10], in [11] and in [12] was “inactive” each time. For the same compound, the Potency result in experiment [13], in experiment [16], in [14], in experiment [17], in experiment [15] and in [18] was “inactive” each time.
As to `O=C1OC(OC(=O)c2cccnc2Nc2cccc(C(F)(F)F)c2)c2ccccc21` (configuration not stated), the Potency result in experiment [1], in experiment [2], in experiment [3], in experiment [4], in [5] and in experiment [6] was “inactive” each time. The Potency result in experiment [7], in experiment [8], in experiment [9], in experiment [10], in experiment [11] and in experiment [12] was “inactive” in each case. For the same compound, the Potency result in experiment [13], in [16], in experiment [14], in [17] and in [18] was “inactive” throughout.
In the case of `CC(C)(c1cc(Br)c(OCCO)c(Br)c1)c1cc(Br)c(OCCO)c(Br)c1`, the Potency entry in experiment [1], in experiment [4], in [5], in experiment [6], in experiment [7] and in experiment [8] was “inactive” throughout. In addition, the Potency result in experiment [9], in [10], in [11], in [12], in experiment [13] and in experiment [14] was “inactive” throughout. The Potency entry in experiment [17] is “inactive”. For the same compound, the Potency in experiment [2] was 47.5 µM (active); in experiment [3], 37.7 µM (active); in [19] it was 5.97 µM (active).
